# Measurements taken from PubChem BioAssay (Tox21).
# Values joined by “and” are separate entries in the source; they are usually repeats but may differ in a detail not shown here. Equal values may be shown once. Results filed as inconclusive are left out. Entries that show only a call come without a potency. A structure can be active in one record and inactive in another. Active and inactive are the calls of the source. Calls follow the shape of the dose curve; as a rule, active = well fitted cell-killing curve with a large enough effect in the repeat runs; inconclusive = weak or mixed curves, or effect the other way; inactive = flat fitted curve, though single readings scatter.
# Assay: qHTS RealTime-Glo MT Cell Viability Assay in HEK293 cells - 32 hour (AID 1224868); also: nearly all actives have a fitted effect of over 50% in size; as to activity change, negative = cytotoxic: top concentration of the series differs between compounds
# Conditions: RealTime-Glo luminescence; series mostly up to 76.8 µM; activity change, negative = cytotoxic: at the top concentration
# From the text: National Center for Advancing Translational Sciences [NCATS]
# NIH Chemical Genomics Center [NCGC]
# U.S. Environmental Protection Agency [EPA]
# National Institutes of Environmental Health Sciences [NIEHS]
# National Toxicology Program [NTP]
# U.S. Food and Drug Administration [FDA]
# Measure of cell viability is critical in the cell-base assay. Analysis of cell viability is necessary for the characterization of cell responses to cytotoxic drugs and environmental stress. A RealTime-Glo MT Cell Viability Assay to monitor cell viability in real time of continues cell culture during 40 hours of compound treatment was used to screen Tox21 10K library compounds in Hek293 cells. The RealTime-Glo MT Cell Viability Assay is a nonlytic, homogeneous, bioluminescent method to measure cell viability in real time using a simple, plate-based method. The assay involves adding NanoLuc luciferase and a cell-permeant prosubstrate to cells in culture. Viable cells reduce the proprietary prosubstrate to generate a substrate for NanoLuc luciferase. This substrate diffuses from cells into the surrounding culture medium, where it is rapidly used by the NanoLuc Enzyme to produce a luminescent signal. The signal correlates with the number of viable cells, making the assay well suited for cytotoxicity studies.
# Tox21 Assay Protocol Summary:
# The mixture of Hek293 cell suspension and reagents were dispensed at 600cells/6 ul/well in 1536-well tissue culture treated black solid bottom plates using a Multidrop dispenser. After the assay plates were incubated at a 37 C/5% CO2 incubator for 5 hours, 23 nL of compounds dissolved in DMSO, positive and negative controls was transferred to the assay plate by a pintool work station. The plates were incubated at 37 C for 40 hours. The luminescence intensity were measured at 0h, 8h, 16h, 24h, 32h and 40h time points using ViewLux plate reader during compound treatment.
# Potency is read from the fitted curve at half-maximal effect.
Structure (SMILES),Potency,"activity change, negative = cytotoxic"
c1cc(-c2ccncc2)ccn1,inactive,–
O=C(O)c1ccccc1Nc1cccc(C(F)(F)F)c1,inactive,–
CC(C)OC(=O)C(C)(C)Oc1ccc(C(=O)c2ccc(Cl)cc2)cc1,21.9 µM (active) and 10.7 µM (active),–
Cc1ccc2c(n1)Oc1ccc(C(C)C(=O)OCC(=O)N(C)C)cc1C2 (stereo not given),–,-23.6% [at 35.3 µM] (inactive)
CN(C)c1nc(N(C)C)nc(N(C)C)n1,inactive,–
O=C=Nc1ccc(Cc2ccc(N=C=O)cc2)cc1,inactive,–
CC(C)=CCC/C(C)=C\CO,inactive,–
COC(C)COC(C)COC(C)CO (stereo not given),inactive,–
OC[C@H]1O[C@@H]2O[C@H]3[C@H](O)[C@@H](O)[C@@H](O[C@H]4[C@H](O)[C@@H](O)[C@@H](O[C@H]5[C@H](O)[C@@H](O)[C@@H](O[C@H]6[C@H](O)[C@@H](O)[C@@H](O[C@H]7[C@H](O)[C@@H](O)[C@@H](O[C@H]8[C@H](O)[C@@H](O)[C@@H](O[C@H]1[C@H](O)[C@H]2O)O[C@@H]8CO)O[C@@H]7CO)O[C@@H]6CO)O[C@@H]5CO)O[C@@H]4CO)O[C@@H]3CO,–,3.07% [at 35.3 µM] (inactive)
C=CC(C)(CCC=C(C)C)OC(C)=O (stereo not given),inactive,–
COc1cc([C@@H]2c3cc4c(cc3[C@H](O)[C@H]3COC(=O)[C@H]23)OCO4)cc(OC)c1OC,48.9 nM (active),–
OC1CCCCCCCCCCC1,inactive,–
CC(CCC(=O)O)(c1ccc(O)cc1)c1ccc(O)cc1,inactive,–
CC(C)OC=O,inactive,–
Cc1c(C(N)=O)cc([N+](=O)[O-])cc1[N+](=O)[O-],inactive,–
CCCCC(CC)COCC1CO1 (stereo not given),inactive,–
Nc1ccccc1N,–,-8.6% (inactive)
Nc1ccc(Cl)cc1Cl,inactive,–
COC(=O)C1=C(C)NC(C)=C(C(=O)OCCN(C)Cc2ccccc2)C1c1cccc([N+](=O)[O-])c1 (stereo not given),21.7 µM (active) and 16.9 µM (active),–
Cc1c(OCC(F)(F)F)ccnc1CS(=O)c1nc2ccccc2[nH]1 (stereo not given),19.5 µM (active) and 10.7 µM (active),–

Structure (SMILES),Potency,"activity change, negative = cytotoxic"
CCCCCCCCCC(=O)OC,inactive,–
c1ccc2c(c1)Oc1ccccc1S2,inactive,–
CC(C(=O)O)c1cccc(C(=O)c2ccccc2)c1 (stereo not given),inactive,–
CC(=O)O[C@]1(C(C)=O)CC[C@H]2[C@@H]3C=C(Cl)C4=CC(=O)[C@@H]5C[C@@H]5[C@]4(C)[C@H]3CC[C@@]21C,24.5 µM (active) and inactive,–
CC1=CCC(C(C)(C)O)CC1 (stereo not given),inactive,–
OCCO,inactive,–
CCCC(=O)O,inactive,–
C#C[C@]1(O)CC[C@H]2[C@@H]3CCc4cc(OC)ccc4[C@H]3CC[C@@]21C,24.5 µM (active) and 19 µM (active),–
O=P(O)(O)O,inactive,–
COc1ccc(C(=O)CC(=O)c2ccc(C(C)(C)C)cc2)cc1,29.6 µM (active) and inactive,–
CC(C)=CCCC(C)CCO (stereo not given),inactive,–
O=C(c1ccc(OCCN2CCCCC2)cc1)c1c(-c2ccc(O)cc2)sc2cc(O)ccc12,19.5 µM (active) and 23.9 µM (active),–
CC(C)OB(OC(C)C)OC(C)C,inactive,–
Nc1ncn([C@@H]2O[C@H](CO)[C@@H](O)[C@H]2O)c(=O)n1,–,0.736% [at 35.3 µM] (inactive)
S=C(NC1CCCCC1)NC1CCCCC1,15.2 µM (active) and 21.9 µM (active),–
C[C@]12CCC(=O)C=C1CC[C@@H]1[C@@H]2C(=O)C[C@@]2(C)[C@H]1CC[C@]2(O)C(=O)CO,inactive,–
COc1ccc(OC)c(C(O)CNC(=O)CN)c1 (stereo not given),inactive,–
COc1cccc2c1C(=O)c1c(O)c3c(c(O)c1C2=O)C[C@@](O)(C(=O)CO)C[C@@H]3O[C@H]1C[C@H](N)[C@H](O)[C@H](C)O1,123 nM (active) and 213 nM (active),–
CC(=O)C1(C)CC2=C(CCCC2(C)C)CC1C (stereo not given),inactive,–
Cc1ncc[nH]1,inactive,–
